A selection: hits, their analogues and other compounds. The true share with any hit is near 12%.
L3MBTL1 inh – L3MBTL1 (human) inhibition; Q9Y468; AID 485360; AlphaScreen L3MBTL1–H3K9me1 peptide binding; Potency, µM (highest dose often 57.1 µM), for inactives: top-dose activity, negative = inhibition, usual class: inhibitors; 230,000 tested, 0.66% active; note: % is set by controls: 0 for no effect and ±100 for the full control effect; nearly all actives have a fitted effect of over 60% in size
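L3MBTL1 (50 nM) pre-complexed 30 min with biotinylated H3(1-15)K9me1 peptide (75 nM), then compounds added for 30 min at room temperature; AlphaScreen streptavidin donor/nickel chelate acceptor beads (10 ug/mL final) read after 30 min dark incubation.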
Sfp inh – inhibitors of Bacillus subtilis Sfp phosphopantetheinyl transferase | Q9F4F7 | Biochemical Sfp PPTase activity, qHTS | Potency, µM, without a hit: largest response in the series, negative = inhibition, hits mostly inhibitors | 310,000 tested, 3.5% active;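 note: the enzyme is Sfp with the accession as filed and its product quenches rhodamine fluorescence; 0% = enzyme reaction without inhibitor and -100% = no enzyme wells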
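Step 1, compound plus 15 nM Sfp-PPTase, 15 min, room temperature. Step 2, add rhodamine-CoA (5 uM) and BHQ-2-YbbR (12.5 uM). Step 3, read 525/598 nm fluorescence at 0 and 30 min.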
BAZ2B inh – inhibitors of human BAZ2B bromodomain; Q9UIF8; AlphaScreen BAZ2B-H3K14Ac peptide displacement; Potency, µM (doses to about 114 µM), inactives show at the top dose activity change, negative = inhibition, most hits filed as inhibitors; 360,000 tested, 4.4% active; note: % is set by controls: 0 for no effect and ±100 for the full control effect; nearly all actives have a fitted effect of over 60% in size
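Inhibition is scored as reduced AlphaScreen emission. The BAZ2B/b-H3(5-23)K14Ac complex (50 nM each) in PBS pH 7.4, 0.01% Tween-20 meets compound (up to 110 uM) for 30 min at RT before bead addition.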
HP1b binding inh – inhibitors of HP1-beta chromodomain binding to methylated histone tails; AID 540317; Potency, µM (top dose mostly 114 µM), for inactives: at the highest dose activity change, negative = inhibition, most hits filed as inhibitors; 390,000 tested, 0.56% active; P83916; AlphaScreen HP1-beta / biotin-H3K9me3 peptide binding; note: nearly all actives have a fitted effect of over 70% in size
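AlphaScreen: HP1-beta (50 nM) preformed 30 min with biotin-H3(1-18)K9me3 peptide (50 nM) in PBS pH 7.4, 0.01% Tween-20. Compound added for 30 min at RT, then streptavidin donor/nickel chelate acceptor beads (10 ug/mL) for 30 min.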
JMJD2A Tudor inh – JMJD2A Tudor domain (human) inhibition | O75164 | AlphaScreen JMJD2A-Tudor / H3K4me3 peptide binding | Potency, µM (top dose mostly 114 µM), without a hit: at the top dose activity change, negative = inhibition, actives largely listed as inhibitors | 390,000 tested, 4.4% active; note: % is set by controls: 0 for no effect and ±100 for the full control effect; nearly all actives have a fitted effect of over 50% in size
G9a block – G9a (human) methyltransferase inhibition | Q96KQ7 | G9a H3K9 monomethylation, AlphaScreen, 2 h | 350,000 tested, 8.8% active | Potency, µM (titrated, usually from 102 µM), without a hit: at the highest dose activity, negative = inhibition, most hits filed as inhibitors; note: % is set by controls: 0 for no effect and ±100 for the full control effect; nearly all actives have a fitted effect of over 75% in size
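Using a bead-based AlphaScreen, monomethylated H3K9 product from 2 h room-temperature reactions (G9a 20 nM, peptide 500 nM, SAM 20 uM) was detected with 0.5 ug/mL rabbit anti-H3K9me1 antibody.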
* marks the source's active call; other numbers are inactive results; ? = inconclusive; nt = no result shown; ! = not active in a repeat; [ ] = remark or other dose. Calls come from the whole dose curve; as a rule, active = well fitted curve in the direction sought with a large enough effect; inconclusive = small, poorly fitted or top-dose-only effect, or another doubt; inactive = no such curve, though single readings can be large; an effect the other way counts as inactive or inconclusive. Potency is the fitted concentration of half-maximal effect.

SMILES	L3MBTL1 inh	Sfp inh	BAZ2B inh	HP1b binding inh	JMJD2A Tudor inh	G9a block
c1ccc(C(CN2CCOCC2)c2ccccc2)cc1	2%	-15%	?	?	4µM*	25µM*
C/C=C/C=C\C(=O)Nc1cccc(C2=NOC3(C2)C[C@@H](C(N)=O)N(C(=O)/C(C)=C/C)C3)c1 (stereo partly drawn)	nt	25µM*	-8%	-25%	?	-6%[12.7 µM]
CCN(CC)c1ccc(S(=O)(=O)N2CCOCC2)cc1NC(=O)CNCc1cccc(Cl)c1	nt	nt	nt	?	50µM*	nt
Cc1ccc2c(NC(=S)NC(=O)c3ccccc3)cccc2n1	nt	56µM*	?	0%	-30%	nt
O=C(CCS(=O)(=O)c1ccc(F)cc1)Nc1nc(-c2ccccn2)cs1	nt	-11%	?	23%	5%	?
Cc1cccc(C(CC(=O)NCCc2ccccc2)c2ccccc2)c1O (stereo not drawn)	4%	79µM*	-2%	55%	-2%	3%
COc1ccc(N2CCN(C(=O)c3ccc(Cl)c(S(=O)(=O)N4CCCC4)c3)CC2)cc1	?	5%	71µM*	-1%	?	40µM*
COc1ccccc1N1CCN(C(=O)c2cc(=O)c3ccc(C)cc3o2)CC1	nt	-7%	-30%	42%	-9%	-6%[2.33 µM]
O=C(NCc1ccco1)/C(=C/c1ccc([N+](=O)[O-])cc1)NC(=O)c1ccco1	nt	12%	-15%	8%	1%	20%
Cc1ccc(Cn2cc(/C=N/Nc3ccc([N+](=O)[O-])cn3)c3ccccc32)cc1	-2%	-8%	-21%	4%	-22%	50µM*
CN(C)C(=O)CN(C)S(=O)(=O)c1ccc(Cl)cc1	?	6%	6%	63%	-11%	-7%[12.7 µM]
CCn1c(SCC(=O)c2ccccc2)nnc1-c1cccnc1	-3%	7%	-17%	23%	-13%	-8%
NS(=O)(=O)c1ccc(CCNC(=O)C2COc3ccccc3C2)cc1 (stereo not drawn)	nt	nt	-9%	23%[57 µM]	-12%	-8%[59 µM]
CCn1c(COc2ccc(Cl)cc2)nnc1SCc1ccc(C#N)cc1	6%	12%	-1%	62%	-24%[11.4 µM]	40µM*
COc1ccccc1NS(=O)(=O)c1ccc(C(=O)N2CCN(c3ccccn3)CC2)cc1	8%	nt	nt	26%	-8%	nt
Cc1ccc(N=Nc2c(N)n[nH]c2N)cc1	nt	10%	?	-2%	?	35µM*
Nc1nc(CN2CCCCCC2)nc(Nc2ccc(F)cc2)n1	nt	-20%	7.1µM*	19%	79µM*	10µM*
O=C(COc1ccccc1C(=O)NCc1ccccc1)Nc1ccccc1	-2%	nt	-6%	38%	-18%	12%[2.33 µM]
Cn1c(=O)c2c(nc(Oc3ccccc3)n2Cc2c(Cl)cccc2Cl)n(C)c1=O	nt	nt	nt	12%	-15%	5%[59 µM]
Cc1ccc2c(CN3CCN(Cc4ccccc4)CC3)cc(=O)oc2c1	nt	2%	-7%	13%	-29%	6%
O=S(=O)(c1ccc(F)cc1)N1CN(Cc2ccco2)c2nc3ccccc3nc21	nt	56µM*	?	-4%	?	11µM*
CCN(CC)CCNC(=O)c1[nH]c2ccc(OCc3ccccc3)cc2c1C	-22%	?	?	?	?	50µM*
COc1ccc(OCCn2c(CCNC(=O)C3CCCCC3)nc3ccccc32)cc1	nt	nt	nt	20%[57 µM]	-16%[57.1 µM]	nt
O=C1c2ccccc2C(=O)c2c(/C=C/N3CCCCC3)ccnc21	nt	nt	nt	-13%	-35%	nt

Screening results from PubChem BioAssay.
